The values below come from PubChem BioAssay.

The structures appear in SMILES notation. Activity calls are given as the source filed them. Unless noted, the rule behind the calls is not given here.

The nature of assay [1]: resazurin metabolic signal in HepG2 cells – cell-based, resazurin fluorescence, 24 h, PK04 Diversity Set, profiling panel (AID 1172). Note: test concentration not given here. Conditions: HepG2 viability, higher = more signal. On the technique in general: The colour change of resazurin is a common sign of viable cells or microbes.
The nature of assay [2]: budding yeast growth changes without added modifier – OD600, strain BY4716, 24 h, basal condition, primary screen (AID 1173). Conditions: S. cerevisiae BY4716 growth, OD600, 24 h; higher = more signal, called active from +8 up or from −8 down.
Assay [3] can be described thus: viability profiling in MM1S myeloma cells – cell-based, resazurin fluorescence, basal, 24 h, PK04 Diversity Set, profiling panel (AID 1174).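 Note: MM1S multiple myeloma cell line; test concentration not given here.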 Conditions: higher = more signal, called active from +8 up or from −8 down.
Assay [4] has as its target Dihydroorotate dehydrogenase (quinone), mitochondrial (Plasmodium falciparum (isolate 3D7)) (UniProt Q08210). Put plainly: inhibition of P. falciparum DHODH – biochemical, C-terminal His tag, absorbance 600 nm, primary screen (AID 1175).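 Note: recombinant parasite enzyme with a five histidine tag at its C terminus; test concentration not given here.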 Conditions: PfDHODH enzyme, DCIP absorbance 600 nm; higher = more signal, called active from +8 up or from −8 down.
A short description of assay [5]: inhibition of PAO1 biofilm formation – strain PAO1, LB-PBS medium, absorbance 600 nm, primary screen (AID 1176). Note: test concentration not given here. Conditions: P. aeruginosa PAO1 growth/biofilm, A600, 12 h; higher = more signal.
Assay [6] in a line: growth modulation of vineyard yeast isolate – strain RM11-1a, OD600, basal, 24 h, primary screen (AID 1177).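 Note: cultures grown under basal conditions with no added stressor; test concentration not given here.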 Conditions: S. cerevisiae RM11-1a growth, OD600, 24 h; higher = more signal, called active from +8 up or from −8 down.
Assay [7] in a line: growth of efflux-deficient E. coli DRC39 – strain DRC39, OD650, 24 h, E. coli filamentation inducers, primary screen (AID 1178).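 Note: growth measured as culture turbidity by optical density at 650 nm; test concentration not given here.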 Conditions: E. coli DRC39 acrAB, higher = more signal, called active from +8 up or from −8 down.
Assay [8] is described as follows: growth of efflux-deficient E. coli DRC39 – strain DRC39, OD650, 48 h, E. coli filamentation inducers, primary screen (AID 1179).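 Note: screen aims at cell division blockers that make cells filament.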 The following applies: E. coli DRC39 delta-acrAB growth, higher = more signal, called active from +8 up or from −8 down.
Assay [9] can be described thus: viability profiling in RPMI8226 myeloma cells – cell-based, resazurin fluorescence, basal, 24 h, PK04 Diversity Set, profiling panel (AID 1180).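 Note: RPMI8826 multiple myeloma cell line at 5000 cells per well; test concentration not given here.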 The following applies: higher = more signal.
Assay [10] concerns the target E3 ubiquitin-protein ligase XIAP (Homo sapiens) (UniProt P98170). Put plainly: small molecules binding XIAP protein – biophysical, small-molecule microarray, fluorescence 635 nm, primary screen (AID 1181).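 Note: score merges 667 nm emission and signal to noise over triplicate slides.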 Conditions: higher = more signal.

Chain of E3 ubiquitin-protein ligase XIAP (Homo sapiens) (P98170 whole entry, looked up): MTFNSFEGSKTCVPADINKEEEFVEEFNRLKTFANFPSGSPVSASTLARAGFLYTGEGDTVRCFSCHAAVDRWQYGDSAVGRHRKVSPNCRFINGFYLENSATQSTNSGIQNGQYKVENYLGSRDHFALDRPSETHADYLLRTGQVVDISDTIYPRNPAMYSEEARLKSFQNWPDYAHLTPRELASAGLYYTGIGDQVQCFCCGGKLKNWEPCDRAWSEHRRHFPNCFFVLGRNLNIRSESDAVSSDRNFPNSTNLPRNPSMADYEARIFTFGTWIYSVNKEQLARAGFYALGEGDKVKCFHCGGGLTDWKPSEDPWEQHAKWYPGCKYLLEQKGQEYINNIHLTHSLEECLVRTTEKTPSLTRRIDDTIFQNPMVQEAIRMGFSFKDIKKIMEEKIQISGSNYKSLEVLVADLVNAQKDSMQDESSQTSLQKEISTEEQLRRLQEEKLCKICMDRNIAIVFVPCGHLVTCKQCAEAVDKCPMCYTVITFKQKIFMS
Chain of Dihydroorotate dehydrogenase (quinone), mitochondrial (Plasmodium falciparum (isolate 3D7)) (Q08210 whole entry, looked up): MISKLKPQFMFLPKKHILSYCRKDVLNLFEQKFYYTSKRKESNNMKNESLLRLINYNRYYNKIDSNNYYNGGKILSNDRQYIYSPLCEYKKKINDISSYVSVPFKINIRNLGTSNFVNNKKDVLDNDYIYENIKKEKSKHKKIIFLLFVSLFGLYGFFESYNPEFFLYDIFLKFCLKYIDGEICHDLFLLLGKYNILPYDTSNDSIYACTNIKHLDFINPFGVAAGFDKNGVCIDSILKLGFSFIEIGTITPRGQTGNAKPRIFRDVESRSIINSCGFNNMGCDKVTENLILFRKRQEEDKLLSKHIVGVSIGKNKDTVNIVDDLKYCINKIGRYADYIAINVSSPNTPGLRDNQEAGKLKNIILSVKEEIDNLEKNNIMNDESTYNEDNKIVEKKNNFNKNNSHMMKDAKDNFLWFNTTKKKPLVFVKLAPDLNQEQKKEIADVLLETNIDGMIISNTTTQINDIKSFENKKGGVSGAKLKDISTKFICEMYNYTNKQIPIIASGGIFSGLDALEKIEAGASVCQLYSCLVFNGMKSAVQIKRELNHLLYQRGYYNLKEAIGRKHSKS

Take `COc1ccc(C#Cc2ccc3c(c2)[C@]2(C(=O)N3)[C@H](C(=O)Nc3nc4ccccc4s3)[C@H]3C(=O)O[C@H](c4ccccc4)[C@H](c4ccccc4)N3[C@@H]2c2ccc(O)cc2)cc1`: the z-score in assay [1] is 1.2; in [2], 0.0338 (inactive); in assay [3] it was 0.283 (inactive); in assay [5], 0.145 (inactive); in [6] it was 1.15 (inactive); in [7] it was 0.237 (inactive). The z-score is -0.0528 (inactive) in assay [8] and 0.338 in assay [9]. The composite z-score in [4] was -2.08 (inactive); in [10] it was 0.065.
Take `CCOC(=O)C[C@H]1[C@H](OC(=O)c2ccc(C(=O)c3ccccc3)cc2)[C@@H](NC(=O)c2ccc3ccccc3n2)c2cc(OCCCO)ccc2N1C(=O)c1ccccc1`: the z-score in [1] is -0.0237; in assay [2], 0.854 (inactive); in assay [3] it was -0.266 (inactive); in [5], 0.0186 (inactive); in [6], -0.0492 (inactive); in [7], -0.28 (inactive). In addition, the z-score in assay [8] was -0.211 (inactive); in assay [9] it was -0.999. The composite z-score was -0.203 (inactive) in [4] and -0.0326 in assay [10].
`COC(=O)[C@@]1(Cc2ccc(OC)cc2)[C@H]2c3cc(C(=O)N4CCCC4)n(CCN4CNCC4=O)c3C[C@H]2CN1C(=O)c1ccccc1`: the z-score in assay [1] is -0.66; in assay [2], 0.818 (inactive); in assay [3] it was -0.359 (inactive); in assay [5] it was 1.68 (inactive); in assay [6], 1.22 (inactive); in [7] it was -0.146 (inactive). For the same compound, the z-score in [8] is -0.199 (inactive); in assay [9] it was 0.0221. Further, the composite z-score is 0.0916 (inactive) in assay [4] and 0.778 in assay [10].
With `O=C1C2C=CC(C(O)c3cccc4ccccc34)N(Nc3ccccc3F)C2C(=O)N1c1ccccc1` (stereo not given), the z-score was 0.0332 in [1]; -0.103 (inactive) in assay [2]; -0.186 (inactive) in [3]; 1.11 (inactive) in assay [5]; 0.0054 (inactive) in assay [6]; -0.844 (inactive) in assay [7]. Further, the z-score in [8] was -0.204 (inactive); in [9], 0.0889. The composite z-score in [4] is -0.629 (inactive); in [10], 0.321.
Turning to `Cc1ccc(S[C@]2(C(=O)NCCCN(C)C)CC(=O)N(Cc3ccccc3C(F)(F)F)[C@@H]2c2ccc(CO)cc2)cc1`, the z-score in assay [1] was -0.758; in [2], -0.362 (inactive); in assay [3] it was 0.515 (inactive); in assay [5] it was -0.0807 (inactive); in assay [6] it was -0.329 (inactive); in assay [7], 0.252 (inactive). The results for the z-score in assay [8] and in assay [9] were 0.164 (inactive) and 0.119, respectively. The results for the composite z-score in assay [4] and in [10] were -0.0819 (inactive) and -0.267, respectively.
Take `CCCCCCc1nc(-c2cc(C)c(OC)c(C)c2)cc2c1[Si](C(C)C)(C(C)C)OC2`: the z-score in [1] was -0.206; in assay [2], -1.09 (inactive); in [3], 0.401 (inactive); in assay [5], -0.747 (inactive); in assay [6] it was -0.493 (inactive); in [7], 0.615 (inactive). For the same compound, the z-score was 0.641 (inactive) in assay [8] and -0.11 in assay [9]. Further, the composite z-score in assay [4] was -3.17 (inactive); in assay [10], 0.0537.
For the compound `C=CCOC(=O)[C@H]1[C@@H]2C(=O)O[C@@H](c3ccccc3)[C@@H](c3ccccc3)N2[C@@H](c2ccc(OCCOC(=O)[C@H]3C[C@H]4C(=O)N[C@@H](CCCCNC(C)=O)C(=O)N4[C@H]3c3ccc(O)cc3)cc2)[C@]12C(=O)Nc1ccc(I)cc12`, the z-score in assay [1] is 0.452; in assay [2], -0.371 (inactive); in assay [3], -1.18 (inactive); in assay [5] it was 1.14 (inactive); in [6], 1.38 (inactive); in [7], -1.83 (inactive). For the same compound, the z-score is -1.16 (inactive) in [8] and -0.745 in [9]. Moreover, the results for the composite z-score in [4] and in [10] were -0.325 (inactive) and -0.0784, respectively.
For the compound `C=CCNC(=O)[C@@H]1[C@H]2C(=O)O[C@H](c3ccccc3)[C@H](c3ccccc3)N2[C@H](c2ccc(O)cc2)[C@@]12C(=O)Nc1ccc(C#CCNC(N)=O)cc12`, the z-score in [1] is -0.361; in assay [2] it was 0.295 (inactive); in [3] it was 0.194 (inactive); in [5] it was 0.0485 (inactive); in [6] it was 0.24 (inactive); in assay [7], -0.0851 (inactive). The z-score in assay [8] was -0.124 (inactive); in assay [9], 0.221. Moreover, the results for the composite z-score in assay [4] and in [10] were -0.433 (inactive) and -0.33, respectively.
As for `C=CCNC(=O)[C@@H]1[C@H]2C(=O)O[C@H](c3ccccc3)[C@H](c3ccccc3)N2[C@H](c2ccc(OCCO)cc2)[C@@]12C(=O)Nc1ccc(C#CCC(C(=O)OC)C(=O)OC)cc12`, the z-score is 0.874 in [1]; 1.12 (inactive) in assay [2]; -6.55 (inactive) in assay [3]; 1.89 (inactive) in [5]; 2.26 (inactive) in assay [6]; 0.196 (inactive) in assay [7]. For the same compound, the z-score is 0.286 (inactive) in assay [8] and -5.98 in [9]. Moreover, the figures for the composite z-score in assay [4] and in assay [10] were -4.92 (inactive) and 0.132, respectively.
With `CC(C)C(CO)N1C(=O)[C@@H]2C3C(=O)OCCC/C=C\[C@H]3OC23C=CCN(CCN2CCOCC2)C(=O)[C@@H]13` (stereo not given in full), the z-score in assay [1] is -0.723; in assay [2], 0.384 (inactive); in [3] it was -0.686 (inactive); in [5] it was 0.109 (inactive); in assay [6], -0.0505 (inactive); in assay [7] it was 1.01 (inactive). Further, the results for the z-score in [8] and in [9] were 0.566 (inactive) and -0.586, respectively. In addition, the composite z-score in assay [4] was -3.09 (inactive); in [10], 0.0191.
Consider `COc1cc2c(cc1OC)CN(C(=O)[C@@H]1[C@H]3C(=O)O[C@H](c4ccccc4)[C@H](c4ccccc4)N3[C@H](c3ccccc3OCCO)[C@@]13C(=O)Nc1ccc(C#CCCO)cc13)CC2`, for which the z-score in assay [1] is 0.0986; in [2], 1.28 (inactive); in assay [3], -0.0469 (inactive); in [5], 2.35 (inactive); in [6] it was 1.98 (inactive); in assay [7], 0.158 (inactive). The z-score in assay [8] is 0.793 (inactive); in assay [9] it was 0.43. For the same compound, the composite z-score in assay [4] is 0.379 (inactive); in assay [10], 0.271.
As to `COc1ccc(C#Cc2ccc3c(c2)[C@]2(C(=O)N3)[C@H](C(=O)NC[C@H](O)c3ccccc3)[C@H]3C(=O)O[C@H](c4ccccc4)[C@H](c4ccccc4)N3[C@@H]2c2ccc(O)cc2)cc1`, the z-score in [1] was -0.475; in [2], -0.26 (inactive); in assay [3], -2.61 (inactive); in [5], 0.971 (inactive); in [6], 2.29 (inactive); in [7], 0.0945 (inactive). Moreover, the values for the z-score in [8] and in assay [9] were 0.51 (inactive) and -3.97, respectively. Besides, the composite z-score in [4] was 0.843 (inactive); in assay [10] it was 0.262.
Take `COCCOC(=O)N1C(=O)[C@@]2(c3cc(C#CCC(C(=O)OC)C(=O)OC)ccc31)[C@H](C(=O)Nc1nc3ccccc3s1)[C@H]1C(=O)O[C@H](c3ccccc3)[C@H](c3ccccc3)N1[C@@H]2c1ccccc1OCCO`: the z-score in [1] was -0.397; in assay [2], 1.3 (inactive); in [3] it was -1.38 (inactive); in assay [5], 2.96 (inactive); in assay [6] it was 2.8 (inactive); in [7] it was 0.0871 (inactive). The z-score was 0.642 (inactive) in assay [8] and -0.39 in assay [9]. The figures for the composite z-score in assay [4] and in assay [10] were -0.715 (inactive) and 0.109, respectively.
